Hit rate of the full screen: of about 69,000 compounds, about 8,600 (12%) showed an effect of 50% or more. The full list was thinned out, with strong results kept by preference.

This assay relates to Plasmodium berghei. Briefly: Screen against P. berghei liver stage (PbLuc), transformed with Luciferase, at 10uM. Conditions: tested at 10 uM. In kind it is functional, HepG2.
For the compound `Cn1cnc2c1CCN(Cc1cccc(C(=O)N3CCCCC3)c1)C2`, the INHIBITION is given as -40.01%.
Then `Nc1nccc(N2CCC(c3cc(Cc4ccccc4)n[nH]3)CC2)n1`, with 78.8%.
For `O=C(c1ccc[nH]1)N1CCCn2c(nnc2Cn2cccn2)C1` the value was -17.2%; for `COCc1noc(CN2C[C@H](C3CC3)[C@@H](N(C)C)C2)n1`, 17.1%; for `O=C(c1cccnc1)N1CCc2c(nc(N3CCCC3)[nH]c2=O)C1`, 46%.
For the compound `CCn1cc(NC(=O)C2CCN(Cc3nc(C)c(C)o3)CC2)cn1`, the INHIBITION is reported as 8.31%.
Then `N#CCC1CC(c2ccc(F)cc2)=NO1` (stereo unspecified), with 12.6%.
Then `COc1c(C2CCCN2CC(=O)Nc2cc(C)nn2C)c(C)nn1C` (stereo unspecified), with 23.5%; and `CN(C)CCn1c2c(ccc1=O)CCN(C(=O)c1cccs1)CC2`, with 13.5%.
On to `NC(=O)[C@H]1CCCN(c2nccc(-c3c[nH]nc3-c3cccnc3)n2)C1`, for which the INHIBITION was 54.5%.
For `COc1ccc(CN2C[C@H]3CC[C@](O)(c4ccc(C)cn4)[C@H]3C2)c(F)c1` the value was 27.3%.
For `CCc1nc(C)c(C(=O)N(C)Cc2cnc3ccccn23)o1` the value was 10.6%.
Then `Cc1nc(CN(C)C2CCN(Cc3nc(C4CC4)no3)C2)no1` (stereo unspecified), with 40.9%; and `c1cc(-c2noc(CN3CCn4c(nnc4C4CC4)C3)n2)cs1`, with -14.65%.
For `CC(O)(CCc1ccccc1)CNC(=O)c1ccsc1` (stereo unspecified), the INHIBITION was determined as 50.2%.
Regarding `CC(C)C[C@H](NC(=O)Nc1ccc(F)c(Cl)c1)C(=O)O`, the INHIBITION is recorded as 47.1%.
For `Cc1nc(C2CCCN2CCCS(=O)(=O)N(C)C)no1` (stereo unspecified) the value was 54.3%; for `CCC(C)NC(=O)c1ccc(NC(=O)CCc2ccncc2)c(C)c1` (stereo unspecified), 39%.
As to `CO[C@H]1CNC[C@@H]1NC(=O)CCc1nc(-c2ccccc2)no1`, the INHIBITION was 0.426%.
Regarding `O=S(=O)(CCO)CCc1ccccc1Cl`, the INHIBITION is given as 25.2%.
Then `CCOC(=O)CCn1cnc2onc(-c3cc(OC)ccc3Cl)c2c1=O`, with -8.07%.
Then `CC(Nc1cccc2c1OCCO2)C(=O)NC(N)=O` (stereo unspecified), with -45.2%; and `O=C(N1CCOCC1)N1CCc2ncc(CN3CCCCC3)n2CC1`, with 15.9%.
Then `CC(C)NC(=O)Cn1cc(-c2ccccc2)cn1`, with -16.7%.
For the compound `Cn1ccc2c(NC(=O)Cn3ncc4c(c3=O)CCCC4)cccc21`, the INHIBITION came out at 74.1%.
For `O=C(C1CCOC1)N1C[C@H]2CN(Cc3nccs3)C[C@H]2C1` (stereo partly specified) the value was 17.1%; for `CCS(=O)(=O)N1CCCCC1c1nc(C)no1` (stereo unspecified), 20.1%; for `CCn1c(=O)c2cc(S(N)(=O)=O)ccc2n(CC)c1=O`, 2.84%.
For `CC(C)NC(=O)C1CCc2nnc(CNC(=O)c3cccnc3)n21` (stereo unspecified) the value was -57.8%; for `CC(C(=O)N1CCCN(Cc2cscn2)CC1)N1CCOCC1` (stereo unspecified), -4.3%.
Then `Cc1nc(CN(C)C2CCN(CCCOc3ccccc3)C2)no1` (stereo unspecified), with 31.9%; and `COc1ccc(Cl)cc1CNC(=O)CN1CCC2(CCOC2)C1` (stereo unspecified), with 39.6%.
Consider `Clc1ccc2oc(C3CCN(Cc4cccnc4)CC3)nc2c1`, for which the INHIBITION worked out at 73.4%.
Then `O=C(NC1CC1)[C@@H]1C[C@@H]2CCN(Cc3ccoc3)C[C@@H]2O1`, with 49.4%.
Regarding `Cn1cnc(S(=O)(=O)N2CC3(CCN(CC4CC4)C3)C2)c1`, the INHIBITION is on record as 67.5%.
Turning to `CN1CCCc2cc(NC(=O)N3CCOC(C(N)=O)C3)ccc21` (stereo unspecified), the INHIBITION is given as 68.5%.
Then `Cc1nsc(NC(=O)N2CCCCC2CCO)n1` (stereo unspecified), with 66.5%; and `Cc1ccc(CN(CCN(C)C)C(=O)Nc2cc(C(N)=O)ccc2C)s1`, with 19.2%.
Then `CCC(=O)Nc1cccc(OCC(=O)N[C@@H]2C[C@@H]3CC[C@H]2C3)c1`, with -23.4%; and `CC1CCCCN1c1nc2c(c(=O)[nH]1)CCN(Cc1ccccc1F)C2` (stereo unspecified), with 72.3%; and `CCCn1cnc(NC(=O)NCC2CCS(=O)(=O)C2)n1` (stereo unspecified), with 42.6%.
Regarding `CN(C)C1CC2(CCN(C(=O)NC3CC3)CC2)c2ccccc21` (stereo unspecified), the INHIBITION worked out at 61.1%.
For `COc1ccc(C(=O)NS(=O)(=O)c2cc(Cl)sc2Cl)cc1OC(F)F` the value was 27.7%.
Then `CCc1nc(CN2CCCN(C(=O)c3c(C)noc3C)CC2)cs1`, with 28.7%; and `COCC1CN(Cc2ccccn2)Cc2cn(C)nc21` (stereo unspecified), with 45.1%.
For `COCCNC(=O)N1CCN(C(=O)Cc2ccccc2F)CC1` the value was -63.6%; for `CC(Cc1ccccc1F)C(=O)Nc1ccc(OCCC(N)=O)cc1` (stereo unspecified), -8.92%; for `Cc1ccc(N2CCC3(CCN(C(=O)c4ccsc4)CC3)CC2)nn1`, 9.63%.
As to `CSCCCN1C[C@@H]2CC[C@H]1CN(Cc1[nH]cnc1C)C2`, the INHIBITION is given as 45.8%.
For `CCc1nccn1CC1CCCN1S(=O)(=O)N1CCCOCC1` (stereo unspecified) the value was -9.39%; for `CN(C)C(=O)c1c[nH]nc1C1CCN(S(=O)(=O)c2ccc(Cl)cc2)CC1`, 24.8%; for `CC(=O)N1CCO[C@@H]2CN(Cc3cccc(Cl)c3)C[C@@H]2C1`, 39.4%.
For `O=C(NC[C@]12COC[C@H]1CN(Cc1cccnc1)C2)c1ccno1` the value was 29%; for `COC(=O)Cn1c(=O)[nH]c2cn(-c3ccc(Br)cc3)c(=O)n21`, -38.6%; for `Cc1oc(C(=O)Nc2ccccc2F)cc1S(N)(=O)=O`, 17.5%.
Then `O=C(c1ccncc1)N1CCCn2c(CN3CCCCC3)nnc2C1`, with 31.8%.
Consider `Cc1nc(N(C)C)nc(C)c1NC(=O)c1ccco1`, for which the INHIBITION amounted to -2.74%.
Then `COc1ccc(N)c(N2CCN(C(C)=O)CC2)n1`, with 42.3%; and `CC(C)CN1CCN(C(=O)c2[nH]nnc2Nc2ccccc2F)CC1`, with 64%; and `O=C(CN1CCCC1CCCO)NCc1ccccn1` (stereo unspecified), with 29.4%.
On to `CC(C)CN1C(=O)CO[C@@H]2CN(C(=O)N(C)C)C[C@H]21`, for which the INHIBITION is on record as 29%.
Then `O=C(NCCO)C1(CC2CC(c3ccc(F)cc3)=NO2)CCOCC1` (stereo unspecified), with 22.8%; and `COC(=O)c1cc(OCC2CCC2)cc(C(=O)N[C@@H]2CCCNC2)c1`, with 58.4%.
Then `c1ccc(NCc2cn3c(n2)CN(Cc2cccs2)CC3)nc1`, with 26.5%; and `c1ncn(CC2CCCCN2Cc2csc(-c3ccsc3)n2)n1` (stereo unspecified), with -58.7%.
In the case of `Cc1nc(C(=O)N2CCC(c3nnc(Cn4ccnc4)n3C)CC2)cs1`, the INHIBITION turned out to be -19.5%.

(Values after ChEMBL document CHEMBL4513216, “Probing the Open Global Health Chemical Diversity Library for Multistage-Active Starting Points for Next-Generation Antimalarials” (ACS Infect Dis, 2020).)
